The values that follow come from PubChem BioAssay AID504582 (Broad Institute, 2011).

SMILES strings stand for the structures. About 2,300 (0.68%) of roughly 340,000 compounds were called active. Only a selection was taken, and actives are over-represented in it overall. Values without a mark were called inactive. Rule as the data show it: active = growth rescue above about 28% (passing the limit was not always enough); inconclusive = no clear call, values can overlap the other calls.

The test can be described thus: rescue of yeast from PfHsp40 toxicity, primary screen, S. cerevisiae, ATP luminescence (AID 504582).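 Also: yeast W303a lacking pdr1 and pdr3 grown in galactose medium; growth measured after three days at 30 °C.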 The note with it: S. cerevisiae expressing PfHsp40, growth rescue, at 12.5 µM, hits give high values.
Turning to `O=C(O)c1c(NC(=O)N2CCCC2)sc2c1CCCC2`, the growth rescue is 232% (active). The result for `COc1ccccc1/C=C1\SC(=O)N(CCC(=O)N(C)C2CCS(=O)(=O)C2)C1=O` (stereo not drawn) reads -0.442%. The value for `CCN(CC)S(=O)(=O)c1ccc(CNC(=O)CN2C(=O)NC3(CCc4ccccc43)C2=O)cc1` (stereo not drawn) was 0.805%. The value for `CCOc1ccc(NC(=O)C2CCN(C(=O)N3CCOc4ccccc43)CC2)cc1` was 2.49%; that for `COc1ccc2c(c1)C=CC1(O2)N(CCO)c2ccccc2C1(C)C` (stereo not drawn) was -0.159%; that for `CC(=O)c1ccc(OCC(O)CN2CCN(S(=O)(=O)c3cccc(Br)c3)CC2)cc1` (stereo not drawn) was 26.4% (active). `COc1ccc(C(=O)CN2C(=O)NC(C)(c3ccc(C)cc3)C2=O)cc1OC` (stereo not drawn): the growth rescue was 0.439%. The value for `COCCCNC(=S)N1CCCC(c2nc3cc(C)c(C)cc3[nH]2)C1` (stereo not drawn) was -0.694%; that for `Cc1onc(-c2c(Cl)cccc2Cl)c1C(=O)NNC(=O)c1c(-c2c(Cl)cccc2Cl)noc1C` was -0.106%.

As for `COC(=O)c1cc2occc2n1Cc1nc(-c2ccccc2C)oc1C`, the growth rescue is 1.43%. The result for `O=C(NCCC1=CCCCC1)c1ccc(-n2cncn2)cc1` reads 0.575%. The result for `CC(NC(=O)c1ccco1)C(=O)Nc1nc(-c2ccccn2)cs1` (stereo not drawn) reads -0.236%.

`O=C(Nc1ccc2sc3ccccc3c(=O)c2c1)c1ccccc1Cl`: the growth rescue was -0.178%. The result for `CC(Oc1ccc2ccccc2c1)C(=O)NNC(=S)NC(=O)c1ccco1` (stereo not drawn) reads 58.8% (active); that for `CCc1ccc(NC(=O)NC(C)c2ccc3c(c2)OCO3)cc1` (stereo not drawn), 1.14%. The result for `CCC(C)N(C)C1CCN(C(=S)Nc2ccc(OC)cc2)CC1` (stereo not drawn) reads 0.96%; that for `COc1ccc(CCNC(=O)COc2ccc3c(c2)OCO3)cc1`, -0.845%; that for `O=C1CC(=O)Nc2cc(S(=O)(=O)N3CCN(c4cccc(C(F)(F)F)c4)CC3)ccc2N1`, -1.27%. The result for `COC(=O)CN1C(=O)[C@H]2[C@@H](C3CC3)N3C(=O)CN(Cc4ccc(-c5ccccc5)cc4)C(=O)[C@@]3(Cc3ccccc3)[C@H]2C1=O` reads -1.17%; that for `Cn1c(CCc2ccccc2)nnc1SCC(N)=O`, 0.061%. Turning to `CC(=O)c1ccc(S(=O)(=O)Nc2ccc(C(=O)NCC(c3ccccc3)N(C)C)cc2)cc1` (stereo not drawn), the growth rescue is 0.039%. The value for `CCc1cc(C(=O)c2ccc(OC)cc2)c(NC(=O)CN2CCN(C)CC2)s1` was -1.5%; that for `O=c1c(/C=N/O)coc2ccc(Cl)cc12` was 412% (active); that for `COCCN1C(=O)C(=O)/C(=C(/O)c2ccc(S(=O)(=O)N3CCOCC3)cc2)C1c1ccc(O)c(OC)c1` (stereo not drawn) was -0.794%. The result for `Cc1cc(C(=O)NCCc2ccc(Cl)cc2)n(-c2ccccc2)n1` reads 0.0165%; that for `CC1(C)NC(=O)N(CCCCSc2ccc(Cl)cc2)C1=O`, 0.18%; that for `Brc1ccc(-c2n(-c3ccccn3)c3ccccc3[n+]2-c2ccccn2)cc1`, 0.665%.

On to `COc1ccc(C(=O)Nc2ccccc2C(=O)N/N=C/c2ccc(O)c(OC)c2)cc1`, for which the growth rescue was 40.9% (active).
